{
  "source": "paper PMC4336329",
  "about": "(PLoS ONE, 2015)",
  "note": "Among all 310,000 compounds or so, about 14,000 (4.5%) showed an effect of 50% or more. The effect is printed as a negative number. This excerpt belongs to a sample that is enriched for strong results.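 Also: peak tail current of the secondary pulse compared with the same well before compound.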",
  "data": [
    {"molecular_target": "human ether-à-go-go-related gene (hERG) potassium channel (human, UniProt Q12809)", "sequence (Q12809 whole entry, looked up)": "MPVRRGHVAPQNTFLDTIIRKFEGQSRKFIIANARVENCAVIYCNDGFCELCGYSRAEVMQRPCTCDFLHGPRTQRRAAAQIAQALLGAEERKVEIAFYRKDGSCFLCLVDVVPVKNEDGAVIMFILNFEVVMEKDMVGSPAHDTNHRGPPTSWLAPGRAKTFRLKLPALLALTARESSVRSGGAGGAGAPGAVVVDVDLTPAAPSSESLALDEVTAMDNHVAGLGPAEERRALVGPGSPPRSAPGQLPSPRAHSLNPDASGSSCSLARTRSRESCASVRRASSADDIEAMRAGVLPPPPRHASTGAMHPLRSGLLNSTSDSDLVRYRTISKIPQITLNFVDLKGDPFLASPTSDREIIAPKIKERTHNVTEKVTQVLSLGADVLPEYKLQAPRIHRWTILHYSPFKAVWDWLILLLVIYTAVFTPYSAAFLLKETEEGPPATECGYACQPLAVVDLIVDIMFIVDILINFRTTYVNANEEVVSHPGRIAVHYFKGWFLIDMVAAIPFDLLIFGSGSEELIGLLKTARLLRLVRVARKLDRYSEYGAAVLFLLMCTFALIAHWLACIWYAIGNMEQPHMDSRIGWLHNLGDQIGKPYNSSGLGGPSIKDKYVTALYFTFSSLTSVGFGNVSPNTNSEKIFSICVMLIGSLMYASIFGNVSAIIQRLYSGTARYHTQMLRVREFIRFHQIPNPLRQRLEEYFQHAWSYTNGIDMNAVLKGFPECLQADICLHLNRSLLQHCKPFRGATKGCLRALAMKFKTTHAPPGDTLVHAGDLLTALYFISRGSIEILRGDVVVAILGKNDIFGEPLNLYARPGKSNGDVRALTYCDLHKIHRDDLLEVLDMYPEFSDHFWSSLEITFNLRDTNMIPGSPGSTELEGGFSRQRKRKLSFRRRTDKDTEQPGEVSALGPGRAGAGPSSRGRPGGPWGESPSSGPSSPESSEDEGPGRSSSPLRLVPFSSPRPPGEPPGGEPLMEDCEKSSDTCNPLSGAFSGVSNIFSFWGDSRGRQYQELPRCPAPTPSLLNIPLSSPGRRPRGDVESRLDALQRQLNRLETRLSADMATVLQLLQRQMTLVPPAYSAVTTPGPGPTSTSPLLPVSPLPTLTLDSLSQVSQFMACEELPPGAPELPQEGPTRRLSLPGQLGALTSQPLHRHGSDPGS", "assay": "primary screen, population patch clamp on CHO cells stably expressing hERG; higher = less effect of the substance", "units": {"hERG current change (%, negative = inhibition) at 10uM": "%"}, "values": [
      {"smiles": "COC(=O)c1[nH]c(C)c(/C(O)=C2\\C(=O)C(=O)N(CCN(C)C)C2c2cccs2)c1C", "note": "(stereo not shown)", "hERG current change (%, negative = inhibition) at 10uM": 16.9},
      {"smiles": "Cc1c(Br)c(=O)oc2c(Br)c(O)ccc12", "hERG current change (%, negative = inhibition) at 10uM": 19.9},
      {"smiles": "CCOC(=O)c1ccc(NC(=S)NCCc2ccccc2)cc1", "hERG current change (%, negative = inhibition) at 10uM": 4.14},
      {"smiles": "Cc1ccc(N2CCN(C(=O)c3cccs3)CC2)c(C)c1", "hERG current change (%, negative = inhibition) at 10uM": -10.6},
      {"smiles": "COC(=O)/C(=C\\Nc1ccc(Cl)cc1Cl)NC(=O)c1ccccc1", "hERG current change (%, negative = inhibition) at 10uM": -4.83},
      {"smiles": "CCC/C(=N\\NC(=O)C1CC1)c1ccc(Br)cc1", "hERG current change (%, negative = inhibition) at 10uM": 11.9},
      {"smiles": "C#CCOCOCC#CCN(CC)CC", "hERG current change (%, negative = inhibition) at 10uM": 3.26},
      {"smiles": "CC1CC(C)CN(c2ncnc3c2cnn3C)C1", "note": "(stereo not shown)", "hERG current change (%, negative = inhibition) at 10uM": -69.8},
      {"smiles": "CC(=O)c1cccc(OCC(O)CNCCc2ccc(Cl)cc2)c1", "note": "(stereo not shown)", "hERG current change (%, negative = inhibition) at 10uM": -49},
      {"smiles": "O=C(c1ccc2c(c1)OCO2)C1CCCN(CC2CCCCC2)C1", "note": "(stereo not shown)", "hERG current change (%, negative = inhibition) at 10uM": -71.8},
      {"smiles": "CC(C)c1ccc(NC(=O)COC(=O)c2cc(=O)[nH]c3ccccc23)cc1", "hERG current change (%, negative = inhibition) at 10uM": -8.12},
      {"smiles": "CCN1CCN(c2ccc(NC(C)=O)cc2Cl)CC1", "hERG current change (%, negative = inhibition) at 10uM": -1.19},
      {"smiles": "O=C(Nc1ccc(S(=O)(=O)C(F)F)cc1)c1ccc2c(=O)n3c(nc2c1)CCC3", "hERG current change (%, negative = inhibition) at 10uM": 24.1},
      {"smiles": "C=CCNC(=O)/C(=C/c1ccc(Br)cc1)NC(=O)c1ccccc1OC", "hERG current change (%, negative = inhibition) at 10uM": -45.9},
      {"smiles": "N#C/C(=C\\c1ccco1)Sc1nc2ccccc2s1", "hERG current change (%, negative = inhibition) at 10uM": 0.525},
      {"smiles": "CCN(CC(=O)Nc1ccc(NC(C)=O)cc1)C(=O)CSCC(=O)Nc1ccc(C)cc1", "hERG current change (%, negative = inhibition) at 10uM": 2.95},
      {"smiles": "CC(=O)N(CCC(c1ccccc1)c1ccco1)Cc1cccs1", "note": "(stereo not shown)", "hERG current change (%, negative = inhibition) at 10uM": -52.9},
      {"smiles": "CC(=O)NS(=O)(=O)c1cccnc1Nc1ccc(Cl)c(Cl)c1", "hERG current change (%, negative = inhibition) at 10uM": 16.1},
      {"smiles": "COc1ccc(CN2CCN(Cc3ccco3)CC2)c(OC)c1.O=C(O)C(=O)O", "hERG current change (%, negative = inhibition) at 10uM": -46.4},
      {"smiles": "CCn1c(CNC(=O)c2ccc(OC)c(OC)c2)nnc1SCC(=O)Nc1ccccc1", "hERG current change (%, negative = inhibition) at 10uM": -21.5},
      {"smiles": "Cc1cc(C)c[n+](CC(=O)c2c(C)cc(C)c([N+](=O)[O-])c2C)c1.[Br-]", "hERG current change (%, negative = inhibition) at 10uM": -68.6},
      {"smiles": "COc1ccc(C(=O)Nc2ccc(-n3nncc3C(C)(C)C)cc2)cc1", "hERG current change (%, negative = inhibition) at 10uM": -26.4},
      {"smiles": "Cn1c(=O)c2cn(Cc3ccc(Cl)cc3)cc2n(C)c1=O", "hERG current change (%, negative = inhibition) at 10uM": -1.75},
      {"smiles": "CN(C)C(=S)Nc1ccc2ccccc2c1", "hERG current change (%, negative = inhibition) at 10uM": 11.2},
      {"smiles": "Cc1ccc(NC(=S)N(CCN(C)C)Cc2cc3cc(C)cc(C)c3[nH]c2=O)cc1", "hERG current change (%, negative = inhibition) at 10uM": -7.41},
      {"smiles": "CCOC(=O)c1c(N)sc2c1CCN(CCc1ccccc1)C2", "hERG current change (%, negative = inhibition) at 10uM": -28.6},
      {"smiles": "COc1ccc(OC)c(/C=C/C(=O)OCC(=O)NCc2cccs2)c1", "hERG current change (%, negative = inhibition) at 10uM": 17.8},
      {"smiles": "Cn1cnc(S(=O)(=O)Nc2ccccc2C(=O)NCC2CC2)c1", "hERG current change (%, negative = inhibition) at 10uM": 13.7},
      {"smiles": "O=C(CN(Cc1ccccc1)C(=O)CCC(=O)Nc1ccccn1)NCCc1ccccc1", "hERG current change (%, negative = inhibition) at 10uM": -52.4},
      {"smiles": "CCOC(=O)C1CCCN(C/C=C/c2ccccc2[N+](=O)[O-])C1", "note": "(stereo not shown)", "hERG current change (%, negative = inhibition) at 10uM": -68.2},
      {"smiles": "CC1=Nn2c(nnc2-c2n[nH]c3c2CCC3)SC1", "hERG current change (%, negative = inhibition) at 10uM": 8.18},
      {"smiles": "Cc1oc(-c2ccccc2)nc1CS(=O)CC(=O)NC1CCCCCC1", "note": "(stereo not shown)", "hERG current change (%, negative = inhibition) at 10uM": -11.5},
      {"smiles": "CCOc1cc(N2CCOCC2)c(OCC)cc1NC(=O)COC(=O)c1cc2ccccc2cc1O", "hERG current change (%, negative = inhibition) at 10uM": -11.7},
      {"smiles": "O=S(=O)(c1cccc2nonc12)N1CCN(c2ccccc2F)CC1", "hERG current change (%, negative = inhibition) at 10uM": 4.42},
      {"smiles": "COc1ccc(N2CCN(C(=O)Cn3cnc4c(cnn4-c4ccc(C)cc4)c3=O)CC2)cc1", "hERG current change (%, negative = inhibition) at 10uM": -9.24},
      {"smiles": "O=[N+]([O-])c1ccc(N2CCN(c3cccc(Cl)c3)CC2)cn1", "hERG current change (%, negative = inhibition) at 10uM": -63.2},
      {"smiles": "Cc1ccc2c(c1)c1c(n2CC(O)CNC(CO)(CO)CO)CCCC1", "note": "(stereo not shown)", "hERG current change (%, negative = inhibition) at 10uM": 0.531},
      {"smiles": "CC(=O)Nc1ccc(NC(=O)CSc2nnnn2C2CCCCC2)cc1", "hERG current change (%, negative = inhibition) at 10uM": -8.79},
      {"smiles": "Fc1cccc(CNC2CCN(CCc3ccccc3)CC2)c1", "hERG current change (%, negative = inhibition) at 10uM": -42.8},
      {"smiles": "CC1=C(C(=O)N(C)C)C(c2ccccc2OC(F)F)NC(=O)N1", "note": "(stereo not shown)", "hERG current change (%, negative = inhibition) at 10uM": 3.49},
      {"smiles": "O=C(Nc1cccnc1)c1cc(-c2ccccc2)on1", "hERG current change (%, negative = inhibition) at 10uM": 5.06},
      {"smiles": "CCOC(=O)c1ccc(N2CN(CC)CNC2=S)cc1", "hERG current change (%, negative = inhibition) at 10uM": 7.25},
      {"smiles": "COc1cc(CN2CCC(CO)(CCOc3ccccc3)CC2)cc(OC)c1OC", "hERG current change (%, negative = inhibition) at 10uM": -38.3},
      {"smiles": "CN1CCN(CCOc2ccc(Cc3ccccc3)cc2)CC1.Cl", "hERG current change (%, negative = inhibition) at 10uM": -23.4},
      {"smiles": "COc1ccccc1N(C)S(=O)(=O)c1ccc(C(=O)OCC(=O)NCc2cccs2)cc1", "hERG current change (%, negative = inhibition) at 10uM": 5.35},
      {"smiles": "O=C(CSc1nc2c(c(=O)n1-c1ccccc1)SCC2)N1CCOCC1", "hERG current change (%, negative = inhibition) at 10uM": 5.25},
      {"smiles": "CN1CCN(S(=O)(=O)c2ccc(Cl)c3ccccc23)CC1", "hERG current change (%, negative = inhibition) at 10uM": -1.62},
      {"smiles": "COc1ccc(C(CNC(=O)c2oc3c(Cl)cccc3c2C)N2CCCC2)cc1", "note": "(stereo not shown)", "hERG current change (%, negative = inhibition) at 10uM": -50.9},
      {"smiles": "O=C(c1ccccc1)c1ccc(NCCCn2ccnc2)c([N+](=O)[O-])c1", "hERG current change (%, negative = inhibition) at 10uM": -81.3},
      {"smiles": "O=C(Oc1c(-c2ccccc2)c(=O)n2c3c(cccc13)CC2)c1ccc(F)cc1", "hERG current change (%, negative = inhibition) at 10uM": 10.4},
      {"smiles": "CCCC(=O)Nc1cccc(NC(=O)c2ccc3c(c2)OCCO3)c1", "hERG current change (%, negative = inhibition) at 10uM": 5.87},
      {"smiles": "O=[N+]([O-])c1cccc(C(=Nc2cccc(Cl)c2)NO)c1", "hERG current change (%, negative = inhibition) at 10uM": -20}
    ]}
  ]
}
